# This is a sample that favours compounds with a hit; in the whole collection about 5.1% have one here.
# JMJD2E inh: JMJD2E (human) inhibition; B2RXH2; JMJD2E catalytic domain, FDH-coupled NADH fluorescence (FDH is formaldehyde dehydrogenase); Potency, µM (doses to about 57.1 µM), for inactives: at the highest dose activity change, negative = inhibition, most hits filed as inhibitors; hit rate 1.6% among 230,000; active = well fitted inhibition curve with a large enough effect, not every such curve was filed as active; inconclusive = small, poorly fitted or top-dose-only effect, or another doubt; inactive = no such curve, though single readings can be large or run the other way;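 also: potency is read from the fitted curve at half-maximal effect; 0% = wells with enzyme and -100% = buffer wells without enzyme; nearly all actives have a fitted effect of over 50% in size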
# Target sequence (B2RXH2 1-337 limits assumed): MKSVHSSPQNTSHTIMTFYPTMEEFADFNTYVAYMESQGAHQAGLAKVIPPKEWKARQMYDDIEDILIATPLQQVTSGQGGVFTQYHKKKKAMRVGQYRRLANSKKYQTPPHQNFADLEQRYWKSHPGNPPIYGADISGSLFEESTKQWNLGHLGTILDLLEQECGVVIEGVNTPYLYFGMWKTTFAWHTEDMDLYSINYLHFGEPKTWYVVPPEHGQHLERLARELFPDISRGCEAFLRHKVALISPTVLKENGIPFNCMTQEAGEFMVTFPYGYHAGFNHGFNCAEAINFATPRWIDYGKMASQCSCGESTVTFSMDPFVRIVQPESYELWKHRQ
# PNC assembly inh: blocks assembly of the perinucleolar compartment; PC3M PTB-GFP, PNC prevalence imaging, 16 h; active compounds read low; activity change (PNC), negative = inhibition, % at 10 µM; hit rate 3.1% among 140,000; AID 2417;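 active = readout at or below -70, meaning at least 70% loss of cells showing the perinucleolar compartment, a nuclear body marking cancer cells; inconclusive = readout between -30 and a set limit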;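 also: plate controls were DMSO wells for no effect and camptothecin positive control wells for full effect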
#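 Read-out is percentage of cells bearing a perinucleolar compartment, from automated 20x imaging of fixed, Hoechst-stained PC3M PTB-GFP cells. Cells were seeded 4 h, then exposed 16 h to compound (23 nl of library stock) in duplicate plates.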
# Tau fibril ThT: blocks human tau fibril formation measured by thioflavin T. P10636. Potency, µM (highest dose often 57.4 µM), inactives show at the highest dose activity, negative = inhibition, most hits filed as inhibitors. recombinant tau K18 P301L, heparin-induced fibrillization, ThT fluorescence. hit rate 2.1% among 270,000; also: potency is read from the fitted curve at half-maximal effect; nearly all actives have a fitted effect of over 55% in size
#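 Heparin-induced fibrillization of the P301L-mutant K18 repeat-domain fragment of human tau was followed by ThT binding in quantitative high-throughput format.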
# NPSR antag: blocks cAMP signaling of the human neuropeptide S receptor | Potency, µM (titrated, usually from 38.3 µM), inactives show top-dose activity change, negative = inhibition, usual class: inhibitors | Q6W5P4 | hit rate 1% among 220,000 | CHO-NPSR cells, cAMP TR-FRET, antagonist mode; also: potency is read from the fitted curve at half-maximal effect; nearly all actives have a fitted effect of over 50% in size
# Target sequence (Q6W5P4 whole entry, looked up): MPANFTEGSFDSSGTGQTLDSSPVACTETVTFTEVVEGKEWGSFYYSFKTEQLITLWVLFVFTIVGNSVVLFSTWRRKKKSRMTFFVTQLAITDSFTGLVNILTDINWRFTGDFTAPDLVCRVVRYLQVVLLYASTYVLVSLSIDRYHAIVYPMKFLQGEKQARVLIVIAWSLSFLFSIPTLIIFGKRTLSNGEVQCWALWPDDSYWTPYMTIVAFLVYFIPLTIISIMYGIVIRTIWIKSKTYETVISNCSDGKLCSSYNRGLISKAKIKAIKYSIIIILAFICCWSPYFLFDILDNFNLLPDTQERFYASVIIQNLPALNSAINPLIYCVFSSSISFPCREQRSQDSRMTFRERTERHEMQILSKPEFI
# Tau fibril FP: blocks human tau fibril formation measured by polarization; AID 1468; K18 P301L tau heparin fibrillization, Alexa594 FP, 6 h; hit rate 0.39% among 280,000; P10636; Potency, µM (titrated, usually from 57.7 µM), for inactives: at the top dose activity, negative = inhibition, hits mostly inhibitors; also: potency is read from the fitted curve at half-maximal effect; nearly all actives have a fitted effect of over 55% in size
#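 Quantitative HTS format: compounds meet 15 uM recombinant K18 P301L tau and Alexa 594-tau tracer in 100 mM sodium acetate pH 7; 20 uM heparin triggers fibrillization at 37 C over 6 hr; FP gives the signal.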
# Tau fluor cs: counter-screen for tau fibril formation inhibitors; tau K18 P301L (four-repeat tau fragment) Alexa594 fluorescence, heparin fibrillization; Potency, µM (top dose mostly 57.7 µM), inactives show top-dose activity change, negative = decrease; hit rate 0.93% among 280,000; AID 1463; also: potency is read from the fitted curve at half-maximal effect; nearly all actives have a fitted effect of over 55% in size
#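 Human K18 P301L tau (15 uM unlabeled plus 0.24 uM Alexa 594-labeled, final) in 100 mM sodium acetate pH 7 was mixed with compound and 20 uM heparin and incubated 6 hr at 37 C.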
# * = called active by the depositor; ? = inconclusive; . = no result given; ! = a repeat was not active; [ ] = dose if it differs, or a comment. Unless noted, calls follow the shape of the dose curve; as a rule, active = well fitted curve in the direction sought with a large enough effect; inconclusive = small, poorly fitted or top-dose-only effect, or another doubt; inactive = no such curve, though single readings can be large; an effect the other way counts as inactive or inconclusive. Unless noted, % is scaled to controls: 0 for no effect and ±100 for the full control effect.
SMILES,JMJD2E inh,PNC assembly inh,Tau fibril ThT,NPSR antag,Tau fibril FP,Tau fluor cs
COc1ccccc1CNC(=O)C1CCCN(c2nn3cc(-c4ccc(F)cc4)nc3s2)C1 (centres undefined),.,.,?,.,-5%,-15%
CCOC(=O)C1CCN(c2cc3c(cc2NC(=O)c2ccc(Cl)cc2)n(C)c(=O)n3C)CC1,.,.,-9%,.,-11%,-11%
O=C(O)c1ccc(N/N=C/C=C/c2ccccc2[N+](=O)[O-])cc1,3%,.,13µM*,-15%,12%,-26%
COC(=O)C(C(=O)Nc1ccccc1C)C1CCCC1 (centres undefined),-2%,-83*,-5%,-13%[46.1 µM],2%,-2%
Cc1ccc(O)c(-c2cc3ccccc3[nH]2)c1,?,13,13µM*,9%[46.1 µM],11%,16µM*[quencher]
Cc1cccc(Nc2ncc(NC(=O)c3cccc(F)c3)c(Nc3cccc(C)c3)n2)c1,.,.,7%,.,-5%,?
O=c1cc(-c2ccc(O)cc2)oc2cc(O)cc(O)c12,11µM*!,.,16µM*,25µM*,?,?
O=C1CNC(=S)N1CCOc1ccccc1,-1%,.,-4%,-8%,2%,-6%
CC(C)c1ccc(Nc2c(-c3ccco3)nc3ccccn23)cc1,.,.,-18%,.,-7%,?
CC1(C)OC(=O)N(c2ccccc2)C12C=Cc1cc(Br)ccc1O2 (centres undefined),11%,?,-7%,?,0%,-4%
Oc1ccccc1/C=N/Nc1nc2ccccc2o1,28µM*,.,?,-40%,14%,?
Cc1ccc(C(=O)Nc2cccc([N+](=O)[O-])c2)cc1S(=O)(=O)Nc1ccc(NC(=O)c2ccccc2)cc1,-5%,7,-16%,-22%,?,4.5µM*[quencher]
Cc1ccnc(NC(c2cc(C)ccc2O)c2ccc3cccnc3c2O)c1 (centres undefined),.,.,16µM*,.,-11%,?
O=C(Nc1cccc(C(F)(F)F)c1)Nc1ccc(N2CCCC2)c(S(=O)(=O)Nc2ccccc2Cl)c1,?,18,?,10µM*,?,2.5µM*[quencher]
CC(=O)Nc1ccccc1-c1nc2ccccc2nc1OCC(=O)c1ccc(Br)cc1,-3%,?,?,-2%[46.1 µM],5%,-1%
O=C(CCCn1c(SCC(=O)NC2CCCCC2)nc2ccccc2c1=O)NCC1CCCO1 (centres undefined),4%,-8,-8%,1%[46.1 µM],-1%,-5%
CCOC(=O)C1=C(CSc2nc3c(cc2C#N)CN(C)CC3)OC(N)=C(C#N)C1c1ccccc1 (centres undefined),?,?,28µM*,-28%[46.1 µM],-15%,?
Cc1ccc(OCc2nc3ccccc3n2CC(C)C)cc1,.,.,-16%,.,5%,-17%
COc1ccc(/C=N/N2CCOCC2)cc1O,1%,-81*,-14%,6%,-3%,-12%
CC(=O)C1=C(c2ccccc2)N(C(C)=O)n2c(C)nnc2S1,-2%,.,11µM*,-33%,?,-17%
Nc1nnc(Cc2c[nH]c3ccccc23)s1,0%,-1,?,8%[7.67 µM],8%,-26%
CC(=O)N1c2ccccc2CC1C(=O)N1CCN(c2cccc(C)c2C)CC1 (centres undefined),.,.,4%,.,-2%,-4%
CCOC(=O)C1=C(C)c2ccccc2OC1(CC)C(=O)OCC (centres undefined),.,.,-14%[81.4 µM],.,9%[81.3 µM],-13%[81.3 µM]
O=C(Nc1ccc(-c2noc(CCc3ccccc3)n2)cc1)c1ccco1,-2%,-89*,-11%,-27%[46.1 µM],?,?
CC(C)c1ccc(NC(=O)C2CCCN2S(=O)(=O)c2ccc3nc(-c4ccccc4)[nH]c3c2)cc1 (centres undefined),.,.,9%,.,14µM*,11µM*[quencher]
SMILES,JMJD2E inh,PNC assembly inh,Tau fibril ThT,NPSR antag,Tau fibril FP,Tau fluor cs
COc1cccc(C(=O)Nc2cccc(OCc3cc(=O)n4cc(C)ccc4n3)c2)c1,.,.,?,.,-8%,-14%
COc1cc(OC)c(NC(=O)N2CCC(CN3CCCC3)CC2)cc1Cl,.,.,0%,.,3%,-1%
COCCOC(=O)C1=C(C)NC(=O)NC1c1cn(-c2ccccc2)nc1-c1ccccc1 (centres undefined),.,.,1%,.,1%,0%
Cc1cccn2c(Nc3ccccc3)c(-c3cccs3)nc12,.,.,?,.,9%,?
O=C(c1ccco1)[C@@H]1[C@@H]2C(=O)N(c3ccccc3)C(=O)[C@@H]2C2c3ccccc3C=CN21 (some centres undefined),?,31,25µM*,-9%[46.1 µM],?,-29%
COc1ccc(NC(=O)/C(C#N)=C/C=C/c2ccco2)cc1,0%,-22,7.1µM*,-2%,9%,-7%
O=C(CSc1nc(-c2ccccc2)c(-c2ccccc2)[nH]1)Nc1nccs1,?,30,?,-30%[46.1 µM],2%,14µM*[quencher]
Cc1oc2c(c1C(=O)Nc1cccc(C(=O)O)c1)CCCC2,-2%,-108*,-18%,-5%[46.1 µM],-2%,-11%
COc1ccc(C(=O)c2cn(Cc3ccc(C)cc3)c3cc4c(cc3c2=O)OCO4)cc1,.,.,-14%,.,-2%,-15%
COc1ccc(C(NC(=O)C(C)C)c2ccc3cccnc3c2O)cc1 (centres undefined),28µM*,.,.,-29%,9%,-5%
Nc1ccccc1C(=O)/C=C/c1ccc2c(c1)OCO2,-1%,-11,14µM*!,18%,2%,-22%
C[n+]1cccc2cccc([O-])c21,16µM*,.,16µM*,8%,?,-25%
CCOc1ccc(-c2n[nH]c(C)c2Oc2ccc(OC)cc2)c(O)c1,?,4,-19%,?,?,14µM*[quencher]
COC1=C(Nc2ccc(O)cc2)C(=O)c2ccccc2C1=O,10µM*,27,13µM*,-33%,?,?
Cc1ccc(C)c2[nH]c(=O)c(C(c3nnnn3Cc3ccco3)N3CCc4ccccc4C3)cc12 (centres undefined),?,14,32µM*,-15%[46.1 µM],?,-18%
COc1ccc(-n2nc(C(=O)N3CCN(c4cccc(C(F)(F)F)c4)CC3)c3c4ccccc4n(C)c3c2=O)cc1Cl,.,.,-4%,.,-10%,-4%
CC(=O)Nc1ccc(S(=O)(=O)Oc2ccc(/C=C3\SC(N)=NC3=O)cc2)cc1,-12%,.,-17%,9%,25µM*,-13%
O=C(c1ccco1)N1c2ccccc2Sc2ccccc21,-2%,218,7%,-18%[46.1 µM],9%,12%
CCOC(=O)c1ccc(NC(=O)CCCn2nc(C)c3sc4ccccc4c3c2=O)cc1,.,.,6%,.,1%,-26%
O=C(Nc1cccc(C(F)(F)F)c1)c1ccc2snnc2c1,.,.,7%,.,-4%,-1%
CC#CCN(CC#CC)S(=O)(=O)c1ccc(S(=O)(=O)N2CCOCC2)cc1,1%,-105*,4%,-10%[46.1 µM],1%,-2%
COc1ccc(S(=O)(=O)N2CCN(c3ccc(C)cc3C)CC2)cc1OC,0%,-83*,-12%,-6%[46.1 µM],6%,-21%
CCN(CC)C(=O)c1ccc(/C=C/c2c[nH]c3ccccc23)[n+](C)c1,-20%,58,-18%,-35%,-3%,2%
O=C1Cn2c(nc3ccccc32)N1c1ccccc1F,8%,-102*,-6%,2%[46.1 µM],1%,4%
